The text below walks through data of paper PMC7819943, “Rice protein-binding microarrays: a tool to detect cis-acting elements near promoter regions in rice”.

Over roughly 68,000 sequences, “fluorescence intensity (a.u.)” has its median near 9,100; the highest 2% begin near 16,000. The sample as a whole holds a higher share of the highest values than the screen did.

The target in this test is OsWRKY34 (Oryza sativa, UniProt Q0JBA9 1-250). As to the kind of experiment: protein-binding microarray (RPBM); PBS, 2% BSA, 51.3 ng/ul salmon testes DNA, 50 uM zinc acetate, 200 nM TF, 25 C, 1 h; high values mean tight binding. The following applies: protein: recombinant; tags: N-terminal polyhistidine and DsRed monomer fusion (pET32a); label: CyDye5-dUTP incorporated in the synthesized complementary strand; 3' TTTTT single-stranded linker to array surface; dsDNA, one strand shown. Summed up: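 Binding signal here means per-feature fluorescence intensity in arbitrary units. The values were read on an Axon 4000B scanner after a custom Agilent array, double-stranded by primer extension with Cy5-dUTP, was incubated with 200 nM protein at 25 °C for 1 h in PBS with 2% BSA, salmon testes DNA and 50 µM zinc acetate, then washed. The proteins were transcription factors with an N-terminal polyhistidine tag and DsRed, expressed in E. coli BL21-CodonPlus and purified on Ni–NTA.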
OsWRKY34, sequence (Q0JBA9 entry or part of it): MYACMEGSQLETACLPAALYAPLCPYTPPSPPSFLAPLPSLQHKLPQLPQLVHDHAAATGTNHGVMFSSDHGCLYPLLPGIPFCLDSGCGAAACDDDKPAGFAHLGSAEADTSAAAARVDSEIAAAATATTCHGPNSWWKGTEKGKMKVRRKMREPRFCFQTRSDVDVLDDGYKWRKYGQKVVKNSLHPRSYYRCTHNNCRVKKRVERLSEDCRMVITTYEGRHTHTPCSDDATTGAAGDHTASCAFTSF
Regarding “GCTGCCCCTTGTACTTACTTCTATCATCTTTCTTCCCACACGGAGTCACCTAGTGCAG”, the binding signal was 8880 fluorescence intensity (a.u.).

In the case of “GTCTACATGAACCATTCCAAATGACTTTTATAGGATTTCACGGAGTCACCTAGTGCAG”, the binding signal was 8340 fluorescence intensity (a.u.).

As to “CTCTCCCGGTCGCGCCGCCATCTCCTCTCCCAATCGCGCGCGGAGTCACCTAGTGCAG”, the binding signal is 8860 fluorescence intensity (a.u.).

On to “TGACGCCGTTGACTTTTTATCTAATGTTTGACTATTCGTCCGGAGTCACCTAGTGCAG”, for which the binding signal was 43500 fluorescence intensity (a.u.).

Consider “CGCCGTTGACTTTTTCTCATATGTTTGACCATTCATCTTACGGAGTCACCTAGTGCAG”, for which the binding signal was 38900 fluorescence intensity (a.u.).

Take “ATATATATATATATATATATATATATGCAGCAACAGGGCCCGGAGTCACCTAGTGCAG”: the binding signal is 17400 fluorescence intensity (a.u.).

As to “GTTGTTTGGTTGCGTGAGGAGAGGAGGAGGAGGAGGAGGACGGAGTCACCTAGTGCAG”, the binding signal was 8200 fluorescence intensity (a.u.).

In the case of “AGTGTTAATCTTACTCCTTGTTGTATATTGCTAAGTTTTTCGGAGTCACCTAGTGCAG”, the binding signal was 12900 fluorescence intensity (a.u.).

As to “AGCCGATCAGCTTCCAGCTCTTCATCCCAGCTTGCATCGTCGGAGTCACCTAGTGCAG”, the binding signal is 9300 fluorescence intensity (a.u.).

Consider “TTGAACCCTGCTCTCAGCTGAGCACCATGCAATAACTGTCCGGAGTCACCTAGTGCAG”, for which the binding signal is 8270 fluorescence intensity (a.u.).

For the sequence “TCTTGCAATCTTGATCGATAGTCTCCTCCATCTTCTTCGTCGGAGTCACCTAGTGCAG”, the binding signal is 8680 fluorescence intensity (a.u.).

Regarding “GTTGGTTTTTACATTTGTTTGCTCGAGTCATATATGTCGTCGGAGTCACCTAGTGCAG”, the binding signal was 9010 fluorescence intensity (a.u.).

Take “TGTTCTTGAGTTGCTTATATATGGCCTTCTAGCTCAGCTCCGGAGTCACCTAGTGCAG”: the binding signal is 8540 fluorescence intensity (a.u.).

Take “TCCTCTCTGTCTCCGCCGATCTGCTCTGCCGCGACGCGCCCGGAGTCACCTAGTGCAG”: the binding signal is 8180 fluorescence intensity (a.u.).

Consider “TTGACACCATTGACTTTTTTAAACATGTTTGACCGTTCGTCGGAGTCACCTAGTGCAG”, for which the binding signal is 15100 fluorescence intensity (a.u.).

With “GGAAAAAGAACAATCTGCGACCAACCTCTTTTTTCTATCCCGGAGTCACCTAGTGCAG”, the binding signal was 8980 fluorescence intensity (a.u.).

With “CCGTCGTGCTGCGCCCTTCAATTTGTTGGTCTCGCTCGCCCGGAGTCACCTAGTGCAG”, the binding signal was 8490 fluorescence intensity (a.u.).

“CTGCTGCAGTTGAGCTGTACTGTTTTGGTGGGTTGGTTTTCGGAGTCACCTAGTGCAG”: the binding signal was 13900 fluorescence intensity (a.u.).

Regarding “TGACGTTTGACCAAAGTTTTCTTCAATTTTTCAGAAATGGCGGAGTCACCTAGTGCAG”, the binding signal is 9900 fluorescence intensity (a.u.).

Take “ATCGACCCTTGCGCGGACTCCGCTCTCTTGTTGACCACCTCGGAGTCACCTAGTGCAG”: the binding signal was 14600 fluorescence intensity (a.u.).

Turning to “TTGTTTTCTACTCCTAATACTCTTTTGTCTGTCTCATCTGCGGAGTCACCTAGTGCAG”, the binding signal was 12400 fluorescence intensity (a.u.).

Turning to “CCAGTTTGTATCTCATGTATTGGGCCTCGAAATCTGGTATCGGAGTCACCTAGTGCAG”, the binding signal is 12200 fluorescence intensity (a.u.).

Turning to “GGATTGGGGAGTGATTCGGTTTGTTCTTGATTTTGATTTTCGGAGTCACCTAGTGCAG”, the binding signal was 15700 fluorescence intensity (a.u.).

Turning to “ACTCTCCCGTTATTGCCGCCACCGGACCGCTAGCTCCGCACGGAGTCACCTAGTGCAG”, the binding signal is 9570 fluorescence intensity (a.u.).

As for “TACCTCATTCCCTAAATGTTTGACGCCGTTGACTTTTTTACGGAGTCACCTAGTGCAG”, the binding signal was 17500 fluorescence intensity (a.u.).

With “AAGCCCAACGTGCTTCATCTCTTCTTCTATCTTATCTTCTCGGAGTCACCTAGTGCAG”, the binding signal was 8190 fluorescence intensity (a.u.).

As for “AAATGTTACAATCATGCTCCAAACTCACACCTTGTTTAACCGGAGTCACCTAGTGCAG”, the binding signal was 8540 fluorescence intensity (a.u.).

In the case of “ACATTTTGACTTTTGCCAAAGTCAAACTGCTTTAAGTTTGCGGAGTCACCTAGTGCAG”, the binding signal was 11900 fluorescence intensity (a.u.).

Take “TATATATATATATATATATATATATATATATATGGAGTATCGGAGTCACCTAGTGCAG”: the binding signal was 24600 fluorescence intensity (a.u.).

As for “CGTTTTTGTGTCTTTCATTTGAGGAGGAACTGCGATTCTTCGGAGTCACCTAGTGCAG”, the binding signal is 9400 fluorescence intensity (a.u.).

Regarding “TTGACGCCGTTGACTTTTTAATACATGTTTGACCATTCGTCGGAGTCACCTAGTGCAG”, the binding signal is 44300 fluorescence intensity (a.u.).

As to “GCTGACATAATTGCTTGTTGGGATTCTTGGGAGGAAATGGCGGAGTCACCTAGTGCAG”, the binding signal is 8330 fluorescence intensity (a.u.).

With “ATCTTTGCCAAAATTTTTCTACTAGTATAATACTATCTCCCGGAGTCACCTAGTGCAG”, the binding signal is 8420 fluorescence intensity (a.u.).

As to “ATCTATCACCATCTCTCCTTGATCTTGTGCACCTTACAAACGGAGTCACCTAGTGCAG”, the binding signal is 16800 fluorescence intensity (a.u.).

In the case of “GTTTCAGGTTTTTGCAGCCAACAGTTTTGCTGATTTTTTACGGAGTCACCTAGTGCAG”, the binding signal was 9480 fluorescence intensity (a.u.).

“TGTTTGCACTTCATTCCATTCCATTCCACCTCCACTGCTTCGGAGTCACCTAGTGCAG”: the binding signal is 8390 fluorescence intensity (a.u.).

“CATATATTGGTGTTGTGTGTGGGTGGGTGGGGCGGTGCTTCGGAGTCACCTAGTGCAG”: the binding signal was 30900 fluorescence intensity (a.u.).

Regarding “GACTCTTGCGATTCCCTCTGTTGAACTTGTTCGTTCTCCTCGGAGTCACCTAGTGCAG”, the binding signal is 10600 fluorescence intensity (a.u.).

For the sequence “GTTTTTAATTTCGATAATATTTGATTCTGTTTTCGTGTCCCGGAGTCACCTAGTGCAG”, the binding signal was 8930 fluorescence intensity (a.u.).

For “CCCCATCAACCTCCTCTTCTTCTTCGCCTCGTCTCGTCTTCGGAGTCACCTAGTGCAG”, the binding signal is 9670 fluorescence intensity (a.u.).

In the case of “TATTGACTTTGGTCAAAGTCAAACTGTTTTAAATTTCACTCGGAGTCACCTAGTGCAG”, the binding signal is 10500 fluorescence intensity (a.u.).

Take “GGTGTTGGGTGTTTGTTCGTTGGTTCCGCTGCTGCTGTTGCGGAGTCACCTAGTGCAG”: the binding signal was 8180 fluorescence intensity (a.u.).

Consider “TCCAACTTGGGGAGGGAGGGCCGTTTCAGCTCGGGCTTTTCGGAGTCACCTAGTGCAG”, for which the binding signal was 17200 fluorescence intensity (a.u.).

Take “GCCGGCCTGGGAGGCCGAAGGTTGGGGATGACAGGTGGGGCGGAGTCACCTAGTGCAG”: the binding signal is 8920 fluorescence intensity (a.u.).

With “CTTTAATAGTATAGCCAACTACTACCTCGGAATCACCTATCGGAGTCACCTAGTGCAG”, the binding signal is 20300 fluorescence intensity (a.u.).

Consider “TAGGTTTTTTTTTACTTTTTAACTTGGCTGATTTTATTGACGGAGTCACCTAGTGCAG”, for which the binding signal was 8760 fluorescence intensity (a.u.).

With “CCTACTTGTTGGCTTCTATCTCCTGTTAATTAATTTCTCACGGAGTCACCTAGTGCAG”, the binding signal is 8450 fluorescence intensity (a.u.).

With “CTTCTCTTACCTCGGTGGGTGCTTAATGTGCTGGTTTGAACGGAGTCACCTAGTGCAG”, the binding signal was 8740 fluorescence intensity (a.u.).

For “TGGTTTGGTTTGGTTCTTTGTTGTTGCTGCCGCTGCCGCGCGGAGTCACCTAGTGCAG”, the binding signal is 31400 fluorescence intensity (a.u.).

For the sequence “AGGTTCACAATCTATCCGACTTTTGATTTTCTTTCAATTCCGGAGTCACCTAGTGCAG”, the binding signal is 9110 fluorescence intensity (a.u.).

In the case of “ACTTTTTTTCTCAATCTGTGCTCTTTCACGTGTTTGACTTCGGAGTCACCTAGTGCAG”, the binding signal was 11400 fluorescence intensity (a.u.).

In the case of “GTTTCATCTTCTTGTGGGCTTTTCTGGTGAACTCAATTCACGGAGTCACCTAGTGCAG”, the binding signal is 8250 fluorescence intensity (a.u.).

Take “ATGTCGGCGGCGGGCGGCGGCGGCGGCGTGGGGAAGGTGGCGGAGTCACCTAGTGCAG”: the binding signal was 9040 fluorescence intensity (a.u.).

With “TGCCTAACAATTCTTTTTATTCGCGACGTCAATATACTACCGGAGTCACCTAGTGCAG”, the binding signal is 9730 fluorescence intensity (a.u.).

Regarding “TCCCTAAATATTTGACGCCATTGACTTTTTTAAACATGTTCGGAGTCACCTAGTGCAG”, the binding signal was 11200 fluorescence intensity (a.u.).

Turning to “GCCGCCATCGTTCCTGTTCGCCGCCCGTTGTCCTTCCAATCGGAGTCACCTAGTGCAG”, the binding signal is 13000 fluorescence intensity (a.u.).

Take “CAAGGCCCGCCCATCCGTCTCCTCACACTCTGGCACACCTCGGAGTCACCTAGTGCAG”: the binding signal was 8580 fluorescence intensity (a.u.).

For “AATATTTTTTTTTACTGTTTTCACTTTGACCATTAATATTCGGAGTCACCTAGTGCAG”, the binding signal was 9790 fluorescence intensity (a.u.).

As for “ATATCTCACTTTGACTGCTTGTTGTTATCGTTCTTTTATACGGAGTCACCTAGTGCAG”, the binding signal is 12000 fluorescence intensity (a.u.).

“GTTGACTTTTTGATTAACGTTTGACCATTCGTTTTATTCACGGAGTCACCTAGTGCAG”: the binding signal is 9480 fluorescence intensity (a.u.).

Turning to “GGCTTTTGGTTTCTTGGTGGTTGTGGATTTTTTTTTTTTGCGGAGTCACCTAGTGCAG”, the binding signal was 12300 fluorescence intensity (a.u.).
